According to the supplement of paper PMC8975748:
Counter-ions that a name gives are not always drawn. ± gives the standard deviation of the averaged measurements.

Experiments:
[1] = system: Saccharomyces cerevisiae BY4741 SeMeCo community; assay: mean cell size (pixel area) (pixels); higher = larger cells; conditions: 10 µM; 24 h; SM minimal medium
In short: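 Mean cell pixel area per well was measured in a four-plasmid fluorescent community of Saccharomyces cerevisiae BY4741, where every plasmid complements one auxotrophy and carries a fluorescent marker. Cells from an overnight preculture at OD600 = 1.0 were diluted to OD600 = 0.3 and dispensed at 70 µl into 384-well plates acoustically predosed with drug to a final 10 µM in SM medium. Incubation lasted 24 h, followed by paraformaldehyde fixation, automated confocal imaging and analysis in Harmony. Reported figures are averaged over 3 replicates. Same SeMeCo high-content imaging drug screen: Selleck FDA-approved drugs at 10 µM, 24 h in SM medium, 384-well plates, 3 replicates.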

[2] = system: Saccharomyces cerevisiae BY4741 SeMeCo community; assay: z-score of prototroph abundance vs DMSO median; higher = larger share of this subpopulation than in DMSO controls; conditions: 10 µM; 24 h; SM minimal medium; subpopulation (auxotrophy): Prototroph
In short: (§1)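 Cells of a Saccharomyces cerevisiae BY4741 community, carrying four plasmids that each restored one auxotrophy and encoded a distinct fluorescent protein, were pre-grown overnight to OD600 1.0 and diluted to 0.3. A 70 µl volume was added to 384-well plates acoustically predosed with library drugs (10 µM final) and grown 24 h in minimal SM medium. After paraformaldehyde fixation, automated confocal microscopy was used, with single-auxotroph fluorescent strains for thresholds and autofluorescence correction. The abundance of each subpopulation was scored as a z-score against the vehicle-well median.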

[3] = system: Saccharomyces cerevisiae BY4741 SeMeCo community; assay: z-score of subpopulation abundance vs DMSO median, subpopulation auxotrophic for M; higher = larger share of this subpopulation than in DMSO controls; conditions: 10 µM; 24 h; SM minimal medium; subpopulation (auxotrophy): M
In short: as §1

[4] = system: Saccharomyces cerevisiae BY4741 SeMeCo community; assay: z-score of subpopulation abundance vs DMSO median, subpopulation auxotrophic for L; higher = larger share of this subpopulation than in DMSO controls; conditions: 10 µM; 24 h; SM minimal medium; subpopulation (auxotrophy): L
In short: as §1

[5] = system: Saccharomyces cerevisiae BY4741 SeMeCo community; assay: z-score of subpopulation abundance vs DMSO median, subpopulation auxotrophic for H; higher = larger share of this subpopulation than in DMSO controls; conditions: 10 µM; 24 h; SM minimal medium; subpopulation (auxotrophy): H
In short: as §1

[6] = system: Saccharomyces cerevisiae BY4741 SeMeCo community; assay: z-score of subpopulation abundance vs DMSO median, subpopulation auxotrophic for LM; higher = larger share of this subpopulation than in DMSO controls; conditions: 10 µM; 24 h; SM minimal medium; subpopulation (auxotrophy): LM
In short: as §1

[7] = system: Saccharomyces cerevisiae BY4741 SeMeCo community; assay: z-score of subpopulation abundance vs DMSO median, subpopulation auxotrophic for HM; higher = larger share of this subpopulation than in DMSO controls; conditions: 10 µM; 24 h; SM minimal medium; subpopulation (auxotrophy): HM
In short: as §1

[8] = system: Saccharomyces cerevisiae BY4741 SeMeCo community; assay: z-score of subpopulation abundance vs DMSO median, subpopulation auxotrophic for HU; higher = larger share of this subpopulation than in DMSO controls; conditions: 10 µM; 24 h; SM minimal medium; subpopulation (auxotrophy): HU
In short: as §1

[9] = system: Saccharomyces cerevisiae BY4741 SeMeCo community; assay: z-score of subpopulation abundance vs DMSO median, subpopulation auxotrophic for UM; higher = larger share of this subpopulation than in DMSO controls; conditions: 10 µM; 24 h; SM minimal medium; subpopulation (auxotrophy): UM
In short: as §1

[10] = system: Saccharomyces cerevisiae BY4741 SeMeCo community; assay: z-score of subpopulation abundance vs DMSO median, subpopulation auxotrophic for HL; higher = larger share of this subpopulation than in DMSO controls; conditions: 10 µM; 24 h; SM minimal medium; subpopulation (auxotrophy): HL
In short: as §1

[11] = system: Saccharomyces cerevisiae BY4741 SeMeCo community; assay: z-score of subpopulation abundance vs DMSO median, subpopulation auxotrophic for HLU; higher = larger share of this subpopulation than in DMSO controls; conditions: 10 µM; 24 h; SM minimal medium; subpopulation (auxotrophy): HLU
In short: as §1

[12] = system: Saccharomyces cerevisiae BY4741 SeMeCo community; assay: z-score of subpopulation abundance vs DMSO median, subpopulation auxotrophic for HLM; higher = larger share of this subpopulation than in DMSO controls; conditions: 10 µM; 24 h; SM minimal medium; subpopulation (auxotrophy): HLM
In short: as §1

[13] = system: Saccharomyces cerevisiae BY4741 SeMeCo community; assay: z-score of subpopulation abundance vs DMSO median, subpopulation auxotrophic for LUM; higher = larger share of this subpopulation than in DMSO controls; conditions: 10 µM; 24 h; SM minimal medium; subpopulation (auxotrophy): LUM
In short: as §1

[14] = system: Saccharomyces cerevisiae BY4741 SeMeCo community; assay: z-score of subpopulation abundance vs DMSO median, subpopulation auxotrophic for HLUM; higher = larger share of this subpopulation than in DMSO controls; conditions: 10 µM; 24 h; SM minimal medium; subpopulation (auxotrophy): HLUM
In short: as §1

[15] = system: Saccharomyces cerevisiae BY4741 SeMeCo community; assay: z-score of subpopulation abundance vs DMSO median, subpopulation auxotrophic for U; higher = larger share of this subpopulation than in DMSO controls; conditions: 10 µM; 24 h; SM minimal medium; subpopulation (auxotrophy): U
In short: as §1

[16] = system: Saccharomyces cerevisiae BY4741 SeMeCo community; assay: z-score of subpopulation abundance vs DMSO median, subpopulation auxotrophic for HUM; higher = larger share of this subpopulation than in DMSO controls; conditions: 10 µM; 24 h; SM minimal medium; subpopulation (auxotrophy): HUM
In short: as §1

Compound	mean cell size [1]	z-score of prototroph abundance [2]	z-score of subpopulation abundance [3]	z-score of subpopulation abundance [4]	z-score of subpopulation abundance [5]	z-score of subpopulation abundance [6]	z-score of subpopulation abundance [7]	z-score of subpopulation abundance [8]	z-score of subpopulation abundance [9]	z-score of subpopulation abundance [10]	z-score of subpopulation abundance [11]	z-score of subpopulation abundance [12]	z-score of subpopulation abundance [13]	z-score of subpopulation abundance [14]	z-score of subpopulation abundance [15]	z-score of subpopulation abundance [16]
CC1(C)S[C@@H]2[C@H](NC(=O)Cc3ccccc3)C(=O)N2[C@H]1C(=O)O [Penicillin G Sodium]	12.6 ± 0.34	0.77	-0.8	-0.1	-0.3	-0.29	-1.14	-0.78	-0.23	-0.32	-0.18	-0.09	-0.52	1.41	–	–
OC1(c2ccc(Cl)c(C(F)(F)F)c2)CCN(CCCC(c2ccc(F)cc2)c2ccc(F)cc2)CC1 [Penfluridol]	–	-1.64	1.3	0.81	0.09	2.64	–	–	2.69	–	0.93	0.92	2.56	0.27	-0.01	0.44
NS(=O)(=O)Cc1noc2ccccc12 [Zonisamide]	12.4 ± 0.24	-0.82	0.41	1.91	0.46	1.13	0.69	-0.35	-0.04	–	1.02	–	1.7	1.75	-0.42	0.45
CNCC[C@H](Oc1cccc2ccccc12)c1cccs1 [Duloxetine HCl]	12.5 ± 0.21	0.65	0.4	-0.57	-0.45	-0.49	0	–	–	-1.07	-0.74	-0.84	-0.53	0.03	-0.11	-0.47
NC[C@@H]1O[C@H](O[C@H]2[C@@H](O)[C@H](O[C@@H]3[C@@H](O)[C@H](N)C[C@H](N)[C@H]3O[C@H]3O[C@H](CN)[C@@H](O)[C@H](O)[C@H]3N)O[C@@H]2CO)[C@H](N)[C@@H](O)[C@@H]1O [Neomycin sulfate]	–	0.99	-0.79	0.21	0.56	-0.12	-1.14	-0.31	–	-0.31	-0.36	-0.3	-0.31	0.16	0.07	–
CC[C@@H]1/C=C(\C)C[C@H](C)C[C@H](OC)[C@H]2O[C@@](O)(C(=O)C(=O)N3CCCC[C@H]3C(=O)O[C@H](/C(C)=C/[C@@H]3CC[C@H](Cl)[C@H](OC)C3)[C@H](C)[C@@H](O)CC1=O)[C@H](C)C[C@@H]2OC [Pimecrolimus]	–	-1.82	1.75	3.91	1.91	4.26	1.95	–	-0.8	4.57	1.88	2.14	4.36	2.63	-1.72	0.94
CC(NCCC(c1ccccc1)c1ccccc1)c1ccccc1 (stereo not given) [Fendiline hydrochloride]	12.1 ± 0.2	1.56	-1.56	0.03	-1.47	-0.45	-1.15	-0.97	-1.15	–	-0.27	–	0.05	-0.29	–	-0.72
C[C@]12CCC3=C4CCC(=O)C=C4CC[C@H]3[C@@H]1CC[C@@]2(O)CC#N [Dienogest]	–	0.42	-0.36	0.12	0.11	-0.44	-0.11	-0.02	-0.39	0.26	-0.53	-0.38	0	-0.14	-0.87	–
NC(=O)c1ncn([C@@H]2O[C@H](CO)[C@@H](O)[C@H]2O)n1 [Ribavirin]	12.45 ± 0.12	-0.16	-0.5	-0.43	-0.52	–	–	0.42	0.53	-0.89	-0.19	-0.6	0.09	-0.37	1.52	–
CC1=C(C(=O)O)N2C(=O)[C@@H](NC(=O)[C@H](N)c3ccccc3)[C@H]2SC1 [Cephalexin]	12 ± 0.24	–	1.37	0.02	0.56	0.35	1.28	–	-0.17	0.67	-0.6	-0.53	-0.42	–	–	–
CCCN(CCC)CCc1cccc2c1CC(=O)N2 [Ropinirole HCl]	–	–	-0.4	1.95	-0.16	0.91	0.44	0.41	–	0.65	1.05	-0.19	1.74	–	0.26	0.58
CC1(C)S[C@@H]2[C@H](NC(=O)Cc3ccccc3)C(=O)N2[C@H]1C(=O)O.CCN(CC)CCOC(=O)c1ccc(N)cc1 [Penicillin G Procaine]	12.2 ± 0.22	-1.56	0.35	0.99	–	1	–	–	0.64	2.5	0.81	0.43	1.6	1.65	-0.07	0.86
NC(=O)N1c2ccccc2CC(=O)c2ccccc21 [Oxcarbazepine]	12.4 ± 0.25	0.37	-0.31	-0.68	-0.49	0.14	–	0.16	0.07	-0.1	-0.11	-1.13	0.55	0.1	0.16	0.19
Cc1nc2n(c(=O)c1CCN1CCC(c3noc4cc(F)ccc34)CC1)CCCC2 [Risperidone]	12.3 ± 0.18	-0.99	-0.08	-0.44	0.92	0.47	0.48	0.99	0.87	0.49	0.19	0.11	0.14	–	0.56	1.02
CC[C@H]1OC(=O)C[C@@H](O)[C@H](C)[C@@H](O[C@@H]2O[C@H](C)[C@@H](O)[C@H](N(C)C)[C@H]2O)[C@@H](CCN2C[C@H](C)C[C@H](C)C2)C[C@@H](C)C(=O)/C=C/C(C)=C/[C@@H]1CO[C@@H]1O[C@H](C)[C@@H](O)[C@@H](OC)[C@H]1OC [Tilmicosin phosphate]	12.3 ± 0.3	0.18	-0.36	0.06	2.1	-0.81	–	-0.34	-0.01	-0.13	-0.18	-0.09	-0.25	–	-0.3	-0.09
Clc1ccc(C(Cn2ccnc2)OCc2ccc(Sc3ccccc3)cc2)c(Cl)c1 (stereo not given) [Fenticonazole Nitrate]	10.7 ± 0.2	-13.4	-13.8	4.64	25	-5.38	–	28.7	-3.35	62.4	14.8	30.4	–	109	4.22	4.77
